In the library only some 2.4% were active in any assay of this set; here they are far more common.
D2 antagonist: D2 dopamine receptor (human) antagonism; P14416; AID 485344; HEK293 TREx D2 cells, calcium flux, dopamine EC80; 340,000 compounds, 2% hits; inhibition, % at 10 µM; in the data active means inhibition above about 30%; inactive means below that, where a call was filed; further: 0% is about no effect
Target sequence (P14416 whole entry, looked up): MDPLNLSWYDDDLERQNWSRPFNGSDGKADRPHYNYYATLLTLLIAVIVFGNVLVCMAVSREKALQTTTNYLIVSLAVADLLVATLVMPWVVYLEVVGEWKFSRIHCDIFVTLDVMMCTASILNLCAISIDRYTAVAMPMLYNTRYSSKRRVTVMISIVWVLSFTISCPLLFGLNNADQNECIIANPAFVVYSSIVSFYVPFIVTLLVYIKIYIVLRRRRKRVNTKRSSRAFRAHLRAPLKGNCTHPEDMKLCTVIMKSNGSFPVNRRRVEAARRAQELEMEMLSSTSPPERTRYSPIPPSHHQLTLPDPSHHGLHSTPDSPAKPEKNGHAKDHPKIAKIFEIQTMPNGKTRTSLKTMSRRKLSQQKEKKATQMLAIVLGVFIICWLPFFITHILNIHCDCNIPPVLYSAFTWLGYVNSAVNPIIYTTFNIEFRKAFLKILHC
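Read-out: kinetic calcium fluorescence (1 cycle/s) in inducible HEK293 T-REx D2 cells after an EC80 dopamine addition that followed 180 s compound preincubation. Loss of the dopamine response indicates antagonism.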
D2 ag-1: human D2 receptor agonism in beta-arrestin assay; DiscoveRx PathHunter D2 beta-arrestin, luminescence, 90 min; 100% = 57 uM dopamine signal; activation, % (test concentration not listed); 360,000 compounds, 0.084% hits; in the data active means activation above about 40%; inconclusive means between about 15% and that limit
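DiscoveRx PathHunter D2 beta-arrestin cells (2,100/well) attached overnight, then compound-stimulated 90 min at 37 C in HBSS/10 mM HEPES/0.1% Tween-20 buffer; beta-galactosidase complementation read by luminescence after 1 h at ambient temperature. Dopamine 57 uM final (EC100) as control.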
D2 PAM-1: positively modulates the human D2 dopamine receptor allosterically; HEK293 T-REx D2, calcium flux, EC20 dopamine potentiation; P14416; 340,000 compounds, 0.34% hits; potentiation, % at 10 µM;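 active means potentiation over 3 SD above the plate norm, cut at about 30% in these data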; further: 0% is about no effect
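Using a no-wash calcium dye in inducible, force-coupled HEK293 Trex cells expressing D2, we tracked fluorescence each second for 180 s after compound, then for 180 s after EC20 dopamine to detect augmented signalling.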
D2 PAM-2: potentiates the human D2 dopamine receptor allosterically | P14416 | DiscoveRx D2 beta-arrestin cells, luminescence, 90 min; 100% = 57 uM dopamine signal | potentiation, % (test concentration not listed) | 360,000 compounds, 0.23% hits | AID 624464; in the data active means potentiation above about 50%; inconclusive means mostly about 30% to 49%
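PathHunter beta-arrestin assay in DiscoveRx D2 cells. Compounds were added with an EC20 of dopamine (50 nM final) for 90 min at 37 deg C. Luminescence was read 1 h after detection reagent, with 57 uM dopamine as the EC100 control.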
D2 ag-2: agonists of human D2 dopamine receptor | P14416 | HEK293 T-REx D2 cells, calcium flux agonist mode | activation, % at 2 µM | 340,000 compounds, 0.53% hits | AID 485358;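 active means activation over 3 SD above normal in the single-dose calcium agonist read, cut at about 30% in these data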; further: 0% is about no effect
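Agonism scored from kinetic calcium signal (1 read/sec, 180 s) following compound pin transfer, after a 10 s baseline. Cells: HEK293 Trex line expressing inducible D2 receptor coupled to calcium, dye-loaded after overnight culture at 30 C.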
* hit, by the source's call; ? = inconclusive; nt = no result given.

SMILES	D2 antagonist	D2 ag-1	D2 PAM-1	D2 PAM-2	D2 ag-2
CC(C)(CC(=O)OCC(=O)Nc1ccc(F)c(Cl)c1)CC1=NS(=O)(=O)c2ccccc2N1	nt	nt	-15.9	nt	0.8
CCN(CCCNC(=O)c1cc2cc3cc(C)ccc3nc2s1)c1cccc(C)c1	nt	nt	0.9	nt	-0.4
COc1cccc(CNC(=O)CCCCCn2c(=O)[nH]c3cc(OC)c(OC)cc3c2=O)c1	nt	nt	9.0	nt	0.3
COCCCNc1nc2c(c(=O)n(C)c(=O)n2C)n1Cc1cccc(OC)c1	39.7*	1.4	13.9	-8.9	0.1
CCCCCCCC(=O)Oc1ccc(C(=O)Nc2cc(C)on2)cc1	37.0*	-0.4	-9.2	-0.4	-0.8
Cc1ccc(-c2nc3ccc([N+](=O)[O-])cc3[nH]2)cc1	44.5*	-0.3	0.1	-1.3	0.3
CC(NC(=O)c1ccccc1Cl)C(=O)Nc1ccc2c(c1)OCO2 (stereo not given)	72.7*	-8.3	-9.9	-6.2	0.3
CCOc1ccc(NC(=O)CN2CCN(CC(=O)Nc3ccc(OC)cc3OC)CC2)cc1	32.4*	6.3	8.4	6.7	0.0
COc1cc(OC)cc(-c2nnc(SCC(=O)N(C(C)C)C(C)C)o2)c1	-1.0	-0.9	0.1	-4.3	0.9
COc1ccc(NC(=O)CCCNC(=O)c2ccc(Cl)cc2)c(OC)c1	30.3*	-0.4	-3.1	0.7	-0.4
CCOC(=O)C1CCN(Cc2ccccn2)CC1	-5.9	nt	-15.0	nt	27.0
CCc1ccc(-n2nc(CO)c(C(=O)NCCOC)n2)cc1	nt	nt	nt	nt	-0.8
COc1ccc(-c2nn(-c3ccccc3C)cc2CNCc2cccnc2)cc1F	39.4*	-2.1	-25.0	-8.1	-1.9
COCCNCCCOc1ccc(Br)cc1Cl	33.2*	-0.6	-27.7	-38.7	0.3
CN(Cc1ccccc1F)c1nc(-c2cccnc2)nc2ccccc12	nt	-1.1	nt	-19.7	nt
CCOC(=O)C1CCCN(C/C=C/c2ccccc2)C1 (stereo not given)	30.5*	4.8	-21.3	-24.5	5.5
COc1cc(N)c(Cl)cc1C(=O)OCC(=O)N1CCCC1	31.6*	-13.4	-11.6	-9.3	0.5
O=C(NCC1OCCc2ccccc21)c1cc(COc2ccc(F)cc2Cl)on1 (stereo not given)	50.2*	-2.9	-10.2	-9.3	0.7
O=C(Nc1cccc(Cl)c1)c1nc[nH]c1C(=O)N1CCc2ccccc2C1	56.4*	-1.3	-26.3	-28.1	-0.8
Cc1cc(C)nc(Sc2c(C)n[nH]c2C)n1	31.6*	1.2	-3.1	-9.4	0.8
CCOC(=O)C1(C)C(=O)CC2c3nc4ccccc4cc3CN2C1=O (stereo not given)	nt	-26.9	nt	-43.9	nt
COc1ccc(C)cc1NC(=O)CN1CCN(c2ccccc2F)CC1	-9.4	-0.2	-25.0	-13.7	0.4
Cc1ccc(N2CCN(CC(O)COc3cccc4ccccc34)CC2)cc1 (stereo not given)	-28.5	8.8	-18.5	-50.0	-2.0
Nc1nnc(CC(=O)N/N=C/c2cccc(OCCOc3ccccc3)c2)s1	30.5*	-1.0	-0.2	21.2	-0.7
COC(=O)c1ccc(C(=O)OC)c(NC(=O)c2c(-c3ccccc3)c(-c3ccccc3)nn(C)c2=O)c1	nt	nt	-4.6	nt	3.4
SMILES	D2 antagonist	D2 ag-1	D2 PAM-1	D2 PAM-2	D2 ag-2
CC(=O)Nc1ccc(S(=O)(=O)N2CCCN(S(=O)(=O)c3ccc(C)cc3)CC2)cc1	30.7*	1.2	-1.3	-2.3	0.1
COc1ccc(/C=C/C(=O)O/N=C(\N)c2ccccc2)cc1OC	-0.9	14.0	-1.4	52.4*	0.0
COc1ccccc1NC(=O)c1cc2c(n(-c3ccc(C)cc3)c1=O)CC(C)(C)CC2=O	nt	nt	-11.2	nt	1.0
CCc1ccc(OCC(=O)N(Cc2cccs2)c2ccc(Cl)cc2)cc1	nt	nt	7.4	nt	nt
O=C(c1ccc(S(=O)(=O)Nc2ccccc2F)cc1)N1CCCC1	50.6*	-1.5	-11.4	8.1	-0.8
N/C(Cc1ccc(Cl)c(Cl)c1)=N\OC(=O)c1cccs1	-18.2	14.5	-3.4	81.4*	1.0
O=C(COC(=O)/C=C/c1ccc(Cl)cc1)NC(=O)NCc1ccccc1	44.2*	4.6	0.5	-11.4	0.7
O=C(O)CCSc1nc2ccccc2s1	5.2	-1.2	8.4	0.3	2.4
COc1cccc(NC(=O)CSC2=C(C#N)C(c3ccco3)C3=C(CCCC3=O)N2)c1 (stereo not given)	36.9*	1.3	-3.1	-20.1	1.1
C#CCOc1ccc(-c2nnc(Nc3ccc(NC(C)=O)cc3)c3ccccc23)cc1	nt	nt	3.5	nt	-1.9
CCN(CC(=O)NCc1ccc(Cl)cc1)C(=O)COc1cccc(C(F)(F)F)c1	-17.2	-4.3	3.6	-12.0	0.1
CC(C)c1ccc(NC(=O)Cn2nnc(C(=O)NCc3ccc(Cl)cc3)c2N)cc1	nt	nt	-6.5	nt	0.4
Cc1ccccc1C(=O)N1CCC(N2CCN(Cc3ccc(F)cc3)C(=O)C2=O)CC1	nt	nt	3.4	nt	-1.1
COc1ccc(NC(=O)COC(=O)CCCOc2ccc(Cl)cc2Cl)cc1	39.7*	1.4	-19.7	-8.9	0.4
Cc1ccc(S(=O)(=O)N2CCN(CC(=O)Nc3ccccc3Cl)CC2)cc1	39.7*	-1.9	10.2	-1.0	0.0
Cc1ccc(NC(=O)CCc2nc3cccnc3n2-c2ccccc2)cc1	nt	nt	0.9	nt	-1.2
COc1cc(-c2ccno2)ccc1S(=O)(=O)N1CCN(c2cc(C)ccc2C)CC1	nt	nt	3.5	nt	-0.7
CCOC(=O)Cn1c(=O)oc2cc(S(=O)(=O)N3CCN(c4cc(C)ccc4C)CC3)ccc21	nt	nt	1.2	nt	-1.2
C=CCN1C(=O)CN=C1Nc1ccc(F)cc1	54.3*	0.3	-33.3	-4.5	0.7
CCOc1ccc(NC(=O)c2cnc3sc(N4CCOCC4)nn3c2=O)cc1	nt	nt	9.0	nt	-1.0
COc1ccc(NC(=O)C2CCN(S(=O)(=O)c3ccc4c(c3)CCCC(=O)N4)CC2)cc1OC	nt	nt	4.0	nt	0.5
COc1ccccc1N1CCN(Cc2cc3c(cc2Br)OCCO3)CC1	104.2*	-18.1	-27.1	-17.6	-1.3
COc1ccc(N2C(=O)CSC2c2cccc(OC)c2OC)cc1 (stereo not given)	50.7*	-2.8	-0.3	-7.6	0.3
CCOc1ccccc1OCCCNCc1ccco1	30.6*	-4.0	-25.1	-15.0	-0.3
COc1ccc(NC(C)=O)cc1NC(=O)CN1CCN(S(=O)(=O)c2ccc(C(C)C)cc2)CC1	38.2*	0.3	-3.5	-0.6	0.3
CC(C)Oc1ccc(CNC(=O)C2CCN(Cc3cc4ccccc4n3Cc3ccccc3)CC2)cc1	nt	nt	9.5	nt	0.5
CCOC(=O)C1CCCN(Cc2c(Cl)cccc2Cl)C1 (stereo not given)	-9.7	-2.5	0.0	-12.6	-0.1

Bioassay records: PubChem BioAssay, National Center for Advancing Translational Sciences (NCATS)
